Test results published in PubChem BioAssay (NCATS).
The source made the active and inactive calls. Calls follow the shape of the dose curve; as a rule, active = well fitted inhibition curve with a large enough effect; inconclusive = small, poorly fitted or top-dose-only effect; inactive = no such curve, though single readings can be large or run the other way.

Test: qHTS assay for measurement of the activity of small molecule inhibitors on Zika virus induced Caspase-3 activity in human astrocytoma cells (AID 1224859)
Settings: SNB-19 ZIKV-induced caspase-3/7, luminescence, 6 h; series mostly up to 45.7 µM; activity change, negative = inhibition: at the top concentration
Source text: National Center for Advancing Translational Sciences [NCATS]
Johns Hopkins University School of Medicine
Increase in the Caspase-3 activity indicates an activation of apoptosis cell death pathway caused by Zika virus infection in certain types of neuronal cells including human neural progenitor cells (hNPCs), astrocytes, and astrocytoma cell line (SNB-19). This cell-based caspase-3 activity assay measures the increased caspase-3 activity in the astrocytoma cell line (SNB-19) after a 6-hour Zika virus infection with a luminescence readout. A decrease in the luminescence signal in this assay by small molecule treatment indicates an inhibitory effect of that small molecule on the Zika virus induced caspase-3 activity that may correlate with its effect on reduction of Zika virus caused cell death.
The medium for SNB-19 cells is composed of RPMI 1640 (ATCC, Cat.# 30-2001), 10% fetal bovine serum (FBS) (GE healthcare Life Sciences, Cat.# SH30071.03), and 1% Pen/Strep (Gibco, Cat.# 15140-122). A Caspase-Glo 3/7 assay kit (catalog number G8092; Promega, Madison, WI) was used to detect caspase-3 activity induced by Zika virus infection in human cells. The reagent mixture was reconstituted as described in the protocol from the manufacturer. Polystyrene tissue culture treated and PDL coated white plates were obtained from Greiner Bio-One (Monroe, NC). Cells were seeded in 384- or 1536-well assay plates and cultured at 37 C with 5% CO2 for 16 to 20 hours. The typical cell seeding density in the 1536-well plate assay is 250 cells/well in 3ul medium for SNB-19 cells in tissue culture treated plates. Compounds were added to cells and incubated for one hour before addition of ZIKV solution to cells (2 FFU/cell). After incubation at 37 C with 5% CO2 for 6 hours, the reagent mixture of Caspase-Glo 3/7 assay kit was added to each well, followed by incubation at room temperature for 30 minutes. The luminescence intensity of the assay plates was measured using a ViewLux plate reader (PerkinElmer). Data were normalized by using the cell-containing wells without ZIKV as a negative control (0% induction of caspase 3/7 activity) and wells containing ZIKV infected cells (Caspase-3 activity induced) as a positive control (100% induction of caspase 3 activity). The percentage inhibitions of the increased Caspase-3 activity by small molecule inhibitors were then calculated.

Row | SMILES | activity change, negative = inhibition
1 | CCC(=O)N1CCN(c2ccc(-n3c(=O)ccc4cnc5ccc(-c6cnc7ccccc7c6)cc5c43)cc2C(F)(F)F)CC1 | 15.9% (inactive)
2 | CC(C)CN(C[C@H](O)[C@H](Cc1ccccc1)NC(=O)O[C@H]1CCOC1)S(=O)(=O)c1ccc(N)cc1 | 9.41% (inactive)
3 | CN(C)c1ccc(-c2nc3ncc(Cl)c(N4CCN(CC(=O)Nc5nccs5)CC4)c3[nH]2)cc1 | 16.4% (inactive)
4 | CC1CCN(c2cc(N3CCN(C)CC3)ccc2NC(=O)c2cc(C#N)c[nH]2)CC1 | 37.3% (inactive)
5 | CC[C@H](C)n1cc(C)c2c(C(=O)NCc3c(C)cc(C)[nH]c3=O)cc(-c3ccc(N4CCNCC4)nc3)cc21 | 0.433% (inactive)
6 | COC(=O)N1CCN(Cc2cccc(NC(=O)Nc3ccc(C)nc3)c2F)CC1 | -7.51% (inactive)
7 | CCCCCCCCCCCCCC(=O)N[C@H](CO)[C@H](O)c1ccc([N+](=O)[O-])cc1 | 3.62% (inactive)
8 | Cc1nc2c([nH]1)CCN(C(=O)c1ccc(NC(=O)c3ccccc3-c3ccccc3)cc1)c1ccccc1-2 | 8.57% (inactive)
9 | Cc1cnc(CNC(=O)c2c(=O)c3ccc(N4CCCN(C)CC4)nc3n3c2sc2ccccc23)cn1 | 8.32% [at 20.5 µM] (inactive)
10 | N#Cc1ccc(Oc2ccc3c(c2)COB3O)cc1 | 11.2% (inactive)
11 | Cc1ccc(C2=Nc3ccc(Cl)cc3OC2)cc1 | 21.2% (inactive)
12 | COc1ccc2c(c1)CC[C@H]1[C@@H]2CC[C@]2(C)[C@@H](NCCCCCCN3C(=O)C=CC3=O)CC[C@H]12 | 11.8% (inactive)
13 | O=C(c1ccc(C(=O)N2CCC(N3CCCC3)CC2)c(Nc2ccccc2)c1)N1CCC(N2CCCC2)CC1 | 27.3% (inactive)
14 | CC(C)(O)CC(=O)NCCn1ccc2ncnc(Nc3ccc(Oc4cccc(C(F)(F)F)c4)c(Cl)c3)c21 | 18.9% (inactive)
15 | Cc1ccc(S(=O)(=O)OCC(=O)Nc2ccc(C(=O)O)c(O)c2)cc1 | -3.42% (inactive)
16 | COc1ccc2nc3cc(Cl)ccc3c(Nc3cc(CN4CCCC4)c(O)c(CN4CCCC4)c3)c2n1 | 1.09% (inactive)
17 | COc1ccc(-c2ccc3ncc4c(c3c2)n(-c2ccc(N3CCNCC3)c(C(F)(F)F)c2)c(=O)n4C)cn1 | 44.1% (inactive)
18 | Cc1ccc2c(=O)c3cccc(CC(=O)O)c3oc2c1C | 92.7% (inactive)
19 | CNC1[C@H](O)C(O[C@@H]2C(O)C(O[C@H]3O[C@H]([C@@H](C)NC)CC[C@H]3N)[C@@H](N)C[C@H]2N)OC[C@]1(C)O (stereo not given in full) | -2.3% (inactive)
20 | COc1cc(C=CC(=O)O)ccc1O | -4.96% (inactive)

Row | SMILES | activity change, negative = inhibition
21 | O=C(NCCCCN1CCOCC1)c1cc2ccccc2o1 | -7.03% (inactive)
22 | CCC(=O)OCC(=O)[C@@]1(OC(=O)CC)[C@@H](C)C[C@@H]2[C@H]3CCC4=CC(=O)C=C[C@]4(C)[C@@]3(F)[C@@H](O)C[C@@]21C | 9.63% (inactive)
23 | Cc1nn(Cc2ccccc2Cl)c(C)c1CN(C)CC(O)COc1ccc(Cl)cc1 (stereo not given) | 41.7% (inactive)
24 | COc1nccc(-c2c(-c3ccc(F)cc3)ncn2C2CCNCC2)n1 | -9.33% (inactive)
25 | O=C(O)C1=CO[C@@H](O[C@@H]2O[C@H](CO)[C@H](O)[C@H](O)[C@H]2O)[C@@H]2C(CO)=CC[C@H]12 | 12.6% (inactive)
26 | CCN(CC)CCCCNc1nc2cc(Cl)c(Cl)cc2nc1-c1ccc(-c2cccs2)s1 | 17.3% (inactive)
27 | NC1(C(=O)N[C@@H](CCO)c2ccc(Cl)cc2)CCN(c2ncnc3[nH]ccc23)CC1 | 193% (inactive)
28 | CC(C)=CCCC(C)=CCCC(C)=CCCC(C)=CCCC(C)=CCCC(C)=CCCC(C)=CCCC(C)=CCCC(C)=CCO | -1.72% (inactive)
29 | CN1CC(=O)NC1=NC(=O)Nc1cccc(Cl)c1 | 16.7% (inactive)
30 | CCn1c(-c2nonc2N)nc2cncc(CNC3CCNCC3)c21 | 73.3% (inactive)
31 | CNC(=O)c1cc(Oc2ccc(NC(=O)Nc3ccc(Cl)c(C(F)(F)F)c3)c(F)c2)ccn1 | -6.26% (inactive)
32 | COc1ccnc(CS(=O)c2nc3ccc(OC(F)F)cc3[nH]2)c1OC (stereo not given) | -1.33% (inactive)
33 | CCOC(=O)c1c(CSc2ccccc2)n(C)c2cc(Br)c(O)c(CN(C)C)c12 | 0.0031% (inactive)
34 | CN[C@@H]1CN(c2ccc3c(=O)c(C(=O)O)cn(-c4nccs4)c3n2)C[C@@H]1OC | 0.739% [at 20.5 µM] (inactive)
35 | O=C(CO)N1CCC(c2[nH]nc(-c3ccc(Cl)cc3)c2-c2ccncn2)CC1 | 0.177% (inactive)
36 | CN1CC(=O)N2C(Cc3c([nH]c4ccccc34)[C@H]2c2ccc3c(c2)OCO3)C1=O (stereo not given in full) | -30.1% (inactive)
37 | CCc1cccc(CC)c1NC(=O)N1Cc2[nH]nc(NC(=O)c3ccc(N4CCN(C)CC4)cc3)c2C1 | 28% (inactive)
38 | COc1ccc(-c2cc(=O)c3c(O)cc(O[C@@H]4O[C@H](CO[C@@H]5O[C@@H](C)[C@H](O)[C@@H](O)[C@@H]5O)[C@@H](O)[C@H](O)[C@@H]4O)cc3o2)cc1O | 2.4% (inactive)
39 | C[C@@H]1CCO[C@H]2Cn3cc(C(=O)NCc4ccc(F)cc4F)c(=O)c(O)c3C(=O)N12 | -6.14% (inactive)
40 | Nc1ncnc2c1c(-c1cccc(OCc3ccccc3)c1)cn2C1CC(CN2CCC2)C1 (stereo not given) | 26.6% (inactive)
